Common to all, as to design: scale not given: direction of the effect not stated beside the values
In test [1] the target is Protein translocase subunit SecA (Escherichia coli (strain K12)) (UniProt P10408). In words: Assay to Identify E. coli SecA ATPase Inhibitors. Type of test: functional. The note with it: 30 µM.
In test [2] the target is T1, Ubiquitin-activating enzyme e1, putative (Leishmania donovani (strain BPK282A1)) (UniProt E9BSI1).
T1 sequence (whole entry): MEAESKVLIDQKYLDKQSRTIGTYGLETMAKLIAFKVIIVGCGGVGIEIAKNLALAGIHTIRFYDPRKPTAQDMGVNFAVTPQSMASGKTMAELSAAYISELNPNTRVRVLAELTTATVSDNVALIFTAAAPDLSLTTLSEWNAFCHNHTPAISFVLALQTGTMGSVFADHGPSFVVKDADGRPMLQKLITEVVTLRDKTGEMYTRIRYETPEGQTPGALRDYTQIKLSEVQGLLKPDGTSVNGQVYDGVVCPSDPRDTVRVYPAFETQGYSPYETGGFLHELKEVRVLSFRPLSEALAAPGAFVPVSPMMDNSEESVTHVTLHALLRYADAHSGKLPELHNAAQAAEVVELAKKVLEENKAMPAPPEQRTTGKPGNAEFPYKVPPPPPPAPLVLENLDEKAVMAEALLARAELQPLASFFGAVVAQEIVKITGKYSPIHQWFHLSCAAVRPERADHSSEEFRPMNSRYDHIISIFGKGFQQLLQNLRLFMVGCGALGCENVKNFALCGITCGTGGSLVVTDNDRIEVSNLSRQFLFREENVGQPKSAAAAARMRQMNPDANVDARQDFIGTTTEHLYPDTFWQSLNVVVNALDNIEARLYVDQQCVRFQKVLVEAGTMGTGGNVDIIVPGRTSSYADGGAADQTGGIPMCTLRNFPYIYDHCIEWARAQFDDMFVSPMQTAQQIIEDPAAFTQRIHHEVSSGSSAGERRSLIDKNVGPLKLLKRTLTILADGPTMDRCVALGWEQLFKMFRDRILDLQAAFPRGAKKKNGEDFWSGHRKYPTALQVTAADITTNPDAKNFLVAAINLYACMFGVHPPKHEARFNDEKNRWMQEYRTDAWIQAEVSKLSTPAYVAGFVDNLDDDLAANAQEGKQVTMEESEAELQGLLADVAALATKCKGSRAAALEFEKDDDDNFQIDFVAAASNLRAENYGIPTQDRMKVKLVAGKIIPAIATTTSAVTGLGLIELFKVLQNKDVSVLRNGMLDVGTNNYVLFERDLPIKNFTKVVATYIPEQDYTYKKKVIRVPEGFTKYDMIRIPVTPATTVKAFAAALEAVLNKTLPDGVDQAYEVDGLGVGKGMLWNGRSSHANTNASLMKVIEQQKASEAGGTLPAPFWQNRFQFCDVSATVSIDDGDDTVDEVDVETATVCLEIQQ
In words: Leishmania donovani Ubiquitin Activating Enzyme (LdE1). Type of test: functional. The conditions noted are these: 30 µM.

The target in test [3] is Sialic acid-binding Ig-like lectin 9 (Homo sapiens) (UniProt Q9Y336). Briefly: Hs-Siglec9 ALPHAscreen SOP 20170721. The conditions noted are these: 10 µM.
For test [4], the system named is Trypanosoma cruzi. In words: Trypanosoma cruzi phosphomannomutase and mannose-1-phosphate guanylyltransferase assay. Type of test: functional. The note with it: 10 µM.
In test [5] the target is T2, Arginase-2, mitochondrial (Homo sapiens) (UniProt P78540).
T2 sequence (whole entry): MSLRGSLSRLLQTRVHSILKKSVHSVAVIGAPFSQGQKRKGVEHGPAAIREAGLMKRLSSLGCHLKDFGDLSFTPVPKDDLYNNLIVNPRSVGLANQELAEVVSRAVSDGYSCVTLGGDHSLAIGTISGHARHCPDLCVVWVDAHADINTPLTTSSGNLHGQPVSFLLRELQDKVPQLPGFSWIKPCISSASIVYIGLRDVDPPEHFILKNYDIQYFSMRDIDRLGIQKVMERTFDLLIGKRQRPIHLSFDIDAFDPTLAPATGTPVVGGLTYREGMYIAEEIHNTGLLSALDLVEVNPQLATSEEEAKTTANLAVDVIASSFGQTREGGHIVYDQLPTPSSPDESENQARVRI
In words: in vitro enzyme assay to detect the production of urea directly proportional to the activity of Arginase II. Further: in the data most compounds retested in dose-response had high values. The conditions noted are these: 33.3 µM. It is filed as functional.

Test [6] addresses T3, Proteasome subunit beta (Trypanosoma cruzi) (UniProt O96673).
T3 sequence (whole entry): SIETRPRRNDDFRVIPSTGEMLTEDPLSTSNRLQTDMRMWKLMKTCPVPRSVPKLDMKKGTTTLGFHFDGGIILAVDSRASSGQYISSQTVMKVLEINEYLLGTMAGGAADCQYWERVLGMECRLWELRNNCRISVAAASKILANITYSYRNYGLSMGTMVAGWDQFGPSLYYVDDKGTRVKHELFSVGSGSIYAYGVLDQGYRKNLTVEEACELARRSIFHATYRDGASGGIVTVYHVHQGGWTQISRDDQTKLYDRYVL
Briefly: Trypanosoma cruzi proteasome chymotrypsin-like activity (TcProtChymo) assay. Further: in the data most compounds retested in dose-response had high values. Type of test: functional. The conditions noted are these: 9.37 µM.

Test [7] is filed under the species Homo sapiens. In words: To identify inhibition of the IFN signalling (Jak-Stat) pathway via expression of an eGFP reporter gene under the control of an IFN-stimulated response element (ISRE) containing MxA promoter. The note with it: 30 µM. Type of test: functional.
Test [8] deals with T4, Tyrosyl-tRNA synthetase, putative (Trypanosoma cruzi (strain CL Brener)) (UniProt Q4DSP6).
T4 sequence (whole entry): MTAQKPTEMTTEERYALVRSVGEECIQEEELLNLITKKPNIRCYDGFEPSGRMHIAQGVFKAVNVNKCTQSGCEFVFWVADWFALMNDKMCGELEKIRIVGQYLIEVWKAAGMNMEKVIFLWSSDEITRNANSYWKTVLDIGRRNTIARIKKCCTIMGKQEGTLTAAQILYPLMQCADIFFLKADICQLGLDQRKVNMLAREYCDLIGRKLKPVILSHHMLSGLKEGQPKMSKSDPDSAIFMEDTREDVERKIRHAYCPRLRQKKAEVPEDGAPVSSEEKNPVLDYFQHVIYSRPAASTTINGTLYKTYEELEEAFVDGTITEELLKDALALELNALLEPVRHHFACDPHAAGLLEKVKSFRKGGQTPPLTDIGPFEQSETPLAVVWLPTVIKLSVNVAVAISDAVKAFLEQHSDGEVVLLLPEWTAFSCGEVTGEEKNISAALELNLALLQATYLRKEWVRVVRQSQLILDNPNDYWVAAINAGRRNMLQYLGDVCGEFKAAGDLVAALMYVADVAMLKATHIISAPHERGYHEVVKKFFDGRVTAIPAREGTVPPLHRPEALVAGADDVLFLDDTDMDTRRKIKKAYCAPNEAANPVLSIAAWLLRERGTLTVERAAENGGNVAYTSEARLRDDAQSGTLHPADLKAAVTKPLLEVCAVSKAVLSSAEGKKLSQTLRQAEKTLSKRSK
In words: Trypanosoma cruzi tyrosyl tRNA synthetase (TcYRS) _High Tyrosine SOP. Further: in the data most compounds retested in dose-response had high values. It is filed as functional. The conditions noted are these: 30 µM.

The target of test [9] is T4, Tyrosyl-tRNA synthetase, putative (Trypanosoma cruzi (strain CL Brener)). In words: Trypanosoma cruzi tyrosyl tRNA synthetase (TcYRS) SOP. Type of test: functional. The conditions noted are these: 30 µM.
Test [10] has as its target Chromo domain-containing protein 1 (Saccharomyces cerevisiae (strain ATCC 204508 / S288c) (Baker's yeast)) (UniProt P32657). In words: ScCHD-1 Enzyme Inhibition Assay. Further: in the data most compounds retested in dose-response had high values. The note with it: 30 µM. It is filed as functional.

Drawing on ChEMBL document CHEMBL3988442, “University of Dundee, Small-Polar-MMV Screening Library” (2021), this text covers Percent Effect for twelve molecules.

The structures appear in SMILES notation. For part of these data: Measured potencies and affinities stand elsewhere.

Sequence of Chromo domain-containing protein 1 (Saccharomyces cerevisiae (strain ATCC 204508 / S288c) (Baker's yeast)) (P32657 whole entry, the tested form may be a part): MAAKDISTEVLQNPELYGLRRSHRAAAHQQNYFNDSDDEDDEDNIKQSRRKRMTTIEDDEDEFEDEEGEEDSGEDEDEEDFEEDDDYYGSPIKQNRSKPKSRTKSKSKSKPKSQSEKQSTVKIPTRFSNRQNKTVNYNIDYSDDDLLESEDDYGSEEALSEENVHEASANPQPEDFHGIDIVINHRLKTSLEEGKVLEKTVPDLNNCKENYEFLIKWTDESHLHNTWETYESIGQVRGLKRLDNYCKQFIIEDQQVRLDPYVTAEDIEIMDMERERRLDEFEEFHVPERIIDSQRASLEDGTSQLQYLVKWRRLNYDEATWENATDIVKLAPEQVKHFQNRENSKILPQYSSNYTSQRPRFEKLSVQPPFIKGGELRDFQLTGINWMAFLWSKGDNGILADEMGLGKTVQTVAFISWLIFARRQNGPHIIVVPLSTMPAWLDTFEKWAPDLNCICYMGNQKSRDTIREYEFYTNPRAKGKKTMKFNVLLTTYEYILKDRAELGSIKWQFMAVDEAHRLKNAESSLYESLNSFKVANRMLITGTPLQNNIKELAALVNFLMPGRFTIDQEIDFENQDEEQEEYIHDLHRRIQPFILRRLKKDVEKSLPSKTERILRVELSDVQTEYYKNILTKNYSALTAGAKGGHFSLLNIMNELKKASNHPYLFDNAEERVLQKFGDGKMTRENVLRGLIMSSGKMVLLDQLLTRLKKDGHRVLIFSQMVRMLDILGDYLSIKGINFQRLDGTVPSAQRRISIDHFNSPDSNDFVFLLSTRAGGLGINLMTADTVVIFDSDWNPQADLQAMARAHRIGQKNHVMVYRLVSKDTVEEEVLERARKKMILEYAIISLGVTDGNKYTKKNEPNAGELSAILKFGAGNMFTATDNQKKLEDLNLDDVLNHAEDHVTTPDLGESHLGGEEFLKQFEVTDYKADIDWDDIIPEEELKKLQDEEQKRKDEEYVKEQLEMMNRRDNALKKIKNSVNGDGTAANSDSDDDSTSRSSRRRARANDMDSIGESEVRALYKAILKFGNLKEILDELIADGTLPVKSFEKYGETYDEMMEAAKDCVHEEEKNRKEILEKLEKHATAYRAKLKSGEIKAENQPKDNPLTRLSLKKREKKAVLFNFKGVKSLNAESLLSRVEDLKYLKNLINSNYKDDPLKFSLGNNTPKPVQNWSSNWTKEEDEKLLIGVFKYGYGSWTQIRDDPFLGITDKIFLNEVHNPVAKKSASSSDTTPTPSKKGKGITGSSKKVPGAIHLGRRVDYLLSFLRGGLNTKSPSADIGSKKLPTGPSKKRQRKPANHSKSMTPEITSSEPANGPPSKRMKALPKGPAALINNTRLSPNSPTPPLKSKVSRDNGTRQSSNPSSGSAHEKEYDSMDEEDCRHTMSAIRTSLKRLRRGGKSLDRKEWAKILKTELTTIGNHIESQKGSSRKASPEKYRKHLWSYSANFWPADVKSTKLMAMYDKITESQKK
Sequence of Sialic acid-binding Ig-like lectin 9 (Homo sapiens) (Q9Y336 whole entry): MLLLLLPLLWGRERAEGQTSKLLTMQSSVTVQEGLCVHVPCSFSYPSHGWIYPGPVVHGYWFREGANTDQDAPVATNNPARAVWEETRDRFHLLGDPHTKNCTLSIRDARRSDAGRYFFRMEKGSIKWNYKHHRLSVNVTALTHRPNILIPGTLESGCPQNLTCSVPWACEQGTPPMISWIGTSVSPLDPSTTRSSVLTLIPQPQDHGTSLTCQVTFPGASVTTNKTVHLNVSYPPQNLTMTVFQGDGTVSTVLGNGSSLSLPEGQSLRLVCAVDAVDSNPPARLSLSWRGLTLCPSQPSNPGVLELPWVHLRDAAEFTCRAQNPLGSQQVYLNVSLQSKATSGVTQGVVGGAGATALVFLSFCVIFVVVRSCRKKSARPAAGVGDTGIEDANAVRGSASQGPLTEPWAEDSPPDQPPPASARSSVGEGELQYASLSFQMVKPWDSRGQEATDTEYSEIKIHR
Sequence of Protein translocase subunit SecA (Escherichia coli (strain K12)) (P10408 whole entry): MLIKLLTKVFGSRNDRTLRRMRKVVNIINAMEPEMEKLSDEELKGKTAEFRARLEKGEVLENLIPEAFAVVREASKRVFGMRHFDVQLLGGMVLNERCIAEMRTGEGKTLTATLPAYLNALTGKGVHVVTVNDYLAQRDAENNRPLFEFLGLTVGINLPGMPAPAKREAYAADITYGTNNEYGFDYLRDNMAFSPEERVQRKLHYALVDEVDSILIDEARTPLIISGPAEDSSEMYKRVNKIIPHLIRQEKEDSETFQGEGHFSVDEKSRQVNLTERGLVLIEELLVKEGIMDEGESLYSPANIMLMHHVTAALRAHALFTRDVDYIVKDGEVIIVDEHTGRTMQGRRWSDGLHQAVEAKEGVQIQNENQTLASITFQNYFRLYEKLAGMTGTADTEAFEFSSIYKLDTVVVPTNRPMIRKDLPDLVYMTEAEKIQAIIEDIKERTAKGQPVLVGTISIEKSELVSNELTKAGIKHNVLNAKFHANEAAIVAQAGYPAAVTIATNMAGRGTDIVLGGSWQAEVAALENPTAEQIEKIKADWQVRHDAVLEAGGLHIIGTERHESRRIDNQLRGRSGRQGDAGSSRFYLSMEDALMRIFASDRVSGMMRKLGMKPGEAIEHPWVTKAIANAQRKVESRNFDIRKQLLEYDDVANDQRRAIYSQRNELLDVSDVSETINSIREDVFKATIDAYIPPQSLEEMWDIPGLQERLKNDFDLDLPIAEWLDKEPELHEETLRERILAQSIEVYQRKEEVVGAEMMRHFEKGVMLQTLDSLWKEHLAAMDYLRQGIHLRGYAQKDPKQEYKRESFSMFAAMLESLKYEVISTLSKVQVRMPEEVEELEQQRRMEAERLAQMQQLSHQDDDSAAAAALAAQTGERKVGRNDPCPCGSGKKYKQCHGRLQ

In the case of `CNc1cc(C2CCCN2C(=O)c2ccc3oc(=O)n(C)c3c2)ccn1` (stereo not given), the Percent Effect in [1] is -1.24%; in test [2] it was 14.7%; in test [3], 1.42%; in [4], -3.94%; in [5], -1.33%; in [6], 11.3%. In addition, the Percent Effect is -1.54% in [7], 0% in [8], 7.5% in [9] and -22.1% in test [10].

In the case of `CNC(=O)c1ccc(C2CN(C(=O)COC)CCO2)nc1` (stereo not given), the Percent Effect is 0.488% in test [1]; 9.33% in test [2]; 3.63% in test [3]; -4.14% in test [4]; 3.54% in [5]; 7.39% in test [6]. Also, the Percent Effect is 0.241% in test [7], 2.12% in test [8], 7.5% in [9] and -21.4% in [10].

`CN1CCN(CC2CC2)C(=O)c2cnc(N3CCCC3)nc21`: the Percent Effect was -7.66% in test [1]; 0% in [2]; 1.44% in test [3]; -1% in test [4]; -4.88% in test [5]; 4.16% in test [6]. For the same molecule, the Percent Effect in test [7] was 8.07%; in test [8], -4.74%; in test [9] it was -10.3%; in [10] it was -11.6%.

As for `CCCn1ncc2c(C(=O)Nc3n[nH]c(SC)n3)cc(C3CC3)nc21`, the Percent Effect is -0.744% in [1]; 14.7% in [2]; -0.527% in test [3]; -0.395% in test [4]; -13.7% in [5]; 11.8% in test [6]. Also, the Percent Effect in test [7] is 13.4%; in [8], -10.6%; in test [9], 17.5%; in [10], -26.6%.

For the molecule `Cc1ncc(S(C)(=O)=O)c(C2CCCNC2)n1` (stereo not given), the Percent Effect in test [1] is -0.171%; in test [2], 2.7%; in test [3] it was 5.3%; in test [4], -2.81%; in [5], 1.75%; in test [6] it was 8.39%. Also, the Percent Effect in test [7] was 18.1%; in test [8], 6.92%; in test [9], 12.2%; in [10], 111%.

On to `CC(C)c1nc(C2CCCN2CC(=O)Nc2nncs2)no1` (stereo not given), for which the Percent Effect was -6.03% in test [1]; 16% in test [2]; 8.36% in [3]; 0.402% in [4]; -1.33% in [5]; 5.17% in test [6]. For the same molecule, the Percent Effect amounted to 7.39% in test [7], 5.79% in test [8], 15.4% in [9] and 23.5% in test [10].

`Cc1noc(C2CCN(C(=O)c3ccc(N(C)C)nc3)CC2)n1`: the Percent Effect in test [1] was -1.18%; in test [2], 12.8%; in [3], -5.05%; in test [4] it was 3.29%; in test [5], 1.23%; in test [6], -0.0853%. For the same molecule, the Percent Effect was 13.1% in [7], 8.13% in [8], 20.5% in test [9] and -1.36% in test [10].

Consider `Cn1ccc(C(=O)NCc2cccc(N3CCCCC3=O)c2)cc1=O`, for which the Percent Effect was 2.38% in test [1]; 13% in test [2]; 8.44% in test [3]; -0.373% in [4]; -2.66% in [5]; 27.5% in test [6]. Further, the Percent Effect in test [7] is 14.9%; in [8], 9.8%; in test [9], 21.2%; in test [10] it was -9.09%.

Regarding `Cc1ccc(CN2CCCn3c(nc(CN4CCCC4)cc3=O)C2)s1`, the Percent Effect was -4.72% in [1]; 3.9% in test [2]; -1.12% in test [3]; -2.82% in test [4]; -2.02% in [5]; 2.38% in test [6]. Besides, the Percent Effect in test [7] was -18.4%; in test [8], 0.526%; in test [9] it was 7.69%; in test [10] it was 3.51%.

Turning to `CCc1nc(C)c(C(=O)NCCN2CCC(C)CC2)s1`, the Percent Effect was -2.31% in test [1]; -2.6% in test [2]; 7.15% in [3]; -4.1% in test [4]; -2.25% in test [5]; -6.84% in [6]. In addition, the Percent Effect was 9.62% in test [7], 0.98% in test [8], 11.8% in test [9] and -2.04% in test [10].

On to `c1cnc(OCc2nnc3n2CCN(CC2CC2)C3)nc1`, for which the Percent Effect in test [1] is -6.05%; in [2], 1.3%; in test [3], 5.56%; in test [4], 2.04%; in test [5], -5.67%; in [6] it was 2.91%. The Percent Effect in [7] was -10.7%; in test [8], 3.68%; in test [9] it was 7.69%; in [10], 2.01%.

As to `NC(=O)N1CCC2(CC1)CN(Cc1cccnc1)C(=O)CO2`, the Percent Effect in test [1] is -0.758%; in test [2], 11.7%; in [3], 1.96%; in test [4], -0.188%; in [5], 1.37%; in test [6], 8.5%. The Percent Effect was -22.1% in test [7], 10.6% in test [8], 15% in [9] and -1.18% in test [10].
